# In paper PMC4336329 (PLoS ONE, 2015):
# Among all 310,000 compounds or so, about 14,000 (4.5%) showed an effect of 50% or more. Effects have a minus sign here. This excerpt belongs to a sample that is enriched for strong results.
# Biological target: human ether-à-go-go-related gene (hERG) potassium channel (human, UniProt Q12809)
# Assay: primary screen, population patch clamp on CHO cells stably expressing hERG; higher = less effect of the substance
# 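Also: peak tail current of the secondary pulse compared with the same well before compound.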
# Sequence of human ether-à-go-go-related gene (hERG) potassium channel (Q12809 whole entry, looked up): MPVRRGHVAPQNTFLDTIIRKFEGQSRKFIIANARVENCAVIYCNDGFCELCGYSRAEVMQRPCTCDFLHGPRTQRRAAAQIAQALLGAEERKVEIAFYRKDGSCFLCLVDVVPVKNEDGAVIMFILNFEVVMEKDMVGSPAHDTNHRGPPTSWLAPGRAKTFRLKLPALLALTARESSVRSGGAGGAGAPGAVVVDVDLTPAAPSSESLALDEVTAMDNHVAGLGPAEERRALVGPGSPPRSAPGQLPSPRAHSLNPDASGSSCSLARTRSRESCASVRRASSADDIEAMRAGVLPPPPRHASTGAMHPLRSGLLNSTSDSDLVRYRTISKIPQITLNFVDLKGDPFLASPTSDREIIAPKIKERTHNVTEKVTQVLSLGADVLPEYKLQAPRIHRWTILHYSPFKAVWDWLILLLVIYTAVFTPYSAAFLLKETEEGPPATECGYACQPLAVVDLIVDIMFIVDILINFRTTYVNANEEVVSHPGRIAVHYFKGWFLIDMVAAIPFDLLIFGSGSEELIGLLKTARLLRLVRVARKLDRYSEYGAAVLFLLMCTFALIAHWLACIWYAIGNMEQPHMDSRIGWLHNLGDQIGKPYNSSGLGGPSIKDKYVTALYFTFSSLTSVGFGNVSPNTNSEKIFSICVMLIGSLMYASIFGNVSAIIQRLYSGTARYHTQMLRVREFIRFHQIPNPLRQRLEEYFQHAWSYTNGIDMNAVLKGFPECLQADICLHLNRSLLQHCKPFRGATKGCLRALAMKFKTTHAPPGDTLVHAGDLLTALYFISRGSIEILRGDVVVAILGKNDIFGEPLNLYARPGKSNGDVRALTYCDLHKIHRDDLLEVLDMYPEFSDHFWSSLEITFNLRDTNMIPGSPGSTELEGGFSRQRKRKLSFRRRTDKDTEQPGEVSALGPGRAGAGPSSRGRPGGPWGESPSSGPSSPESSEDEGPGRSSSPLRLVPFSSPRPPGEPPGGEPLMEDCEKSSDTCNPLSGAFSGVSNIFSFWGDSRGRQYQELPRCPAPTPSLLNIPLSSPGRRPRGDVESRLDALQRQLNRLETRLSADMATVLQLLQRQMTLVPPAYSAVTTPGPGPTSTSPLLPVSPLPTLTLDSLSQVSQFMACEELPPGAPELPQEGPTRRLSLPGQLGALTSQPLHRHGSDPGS
row,Compound,"hERG current change (%, negative = inhibition) at 10uM"
1,COc1ccc(-c2nn(CCC#N)cc2C(=O)Nc2ccccc2Br)cc1[N+](=O)[O-],-39.6%
2,COCCN(Cc1cc2cc3c(cc2nc1Cl)OCO3)C(=O)c1ccc(C)cc1,-53.2%
3,Cc1ccc(C(=O)Nc2ccc(N3CCN(C(=O)c4ccco4)CC3)cc2)cc1,10.4%
4,Br.CCCN1CCc2cc(O)cc3c2[C@H]1Cc1ccc(O)c(O)c1-3.O,-57.8%
5,COc1cccc(C(=O)C2CCCN(Cc3cn(CC(N)=O)c4ccccc34)C2)c1 (stereo not drawn),-53%
6,COc1cccc(CNC(=O)c2nnn(CC(=O)Nc3ccc(Br)cc3)c2N)c1,17.5%
7,COc1ccc(C(c2nnnn2Cc2cccs2)N2CCN(c3ccccc3)CC2)cc1OC (stereo not drawn),-63.5%
8,CCCC(=O)N1CCN(c2nc(CC(C)C)c3c(c2C#N)CCC3)CC1,-53%
9,O=C(c1ccc2c(c1)OCO2)C1CCCN(C2CCN(CCc3ccccc3)CC2)C1 (stereo not drawn),-69.3%
10,Cc1cc(Nc2ccc3c(c2)OCCO3)c2cc(Cl)ccc2n1.Cl,-52.6%
11,COc1ccc(OCC(=O)N/N=C(\C)CC(=O)Nc2cccc([N+](=O)[O-])c2)cc1,-53.8%
12,CCOC(=O)Cn1c2c(c(=N)c3c1CCC3)CCCC2.Cl,18.5%
13,CC(C)CCNC(=O)c1ccc2c(Cl)c3c(nc2c1)CCC3,21.4%
14,CCN(CC)CCn1c2ccccc2c2nc(C)sc21,-30.6%
15,CCC[C@@H](CNC)NC[C@H](Cc1ccccc1)NCCCCc1ccccc1,-6.02%
16,COc1ccccc1NS(=O)(=O)NC(=O)c1cn(C)c2ccccc12,16.8%
17,Cc1cc(Oc2nnnn2-c2ccccc2)ccc1Cl,-15.3%
18,CCOC(=O)C(NCc1ccc2c(c1)OCO2)(NC(=O)CC)C(F)(F)F (stereo not drawn),14.3%
19,COc1ccc2oc(-c3ccccc3)c(C(=O)N3CCOCC3)c2c1,-8.44%
20,COc1ccc(OC)c(CN2CCC(C(=O)N(C)CCc3ccc(OC)c(OC)c3)CC2)c1.O=C(O)C(=O)O,-11.5%
21,Cc1nn2c(NCCCN(C)C)c3c(nc2c1-c1ccccc1)CCC3,-59.4%

row,Compound,"hERG current change (%, negative = inhibition) at 10uM"
1,CN1CCC(N(C)C(=S)NC(=O)c2cc(-c3cccc(Br)c3)nc3ccccc23)CC1,-15.3%
2,CC1(C(=O)N2CCN(c3ccccc3)CC2)CC1(Cl)Cl (stereo not drawn),6.47%
3,Cc1cc(Nc2ccc3c(c2)OCCO3)c2cccc(C)c2n1.Cl,-40.7%
4,CC1C=CCC2C(=O)N(c3ccc(Cl)cc3O)C(=O)C12 (stereo not drawn),-2.47%
5,COc1ccccc1C1CC(c2cccc(NS(C)(=O)=O)c2)=NN1S(=O)(=O)c1ccccc1 (stereo not drawn),3.08%
6,O=C(Nc1ccc(S(=O)(=O)N2CCCCCC2)cc1)c1ccc(Br)o1,-14.5%
7,CCCc1cc(C(=O)Nc2sc3c(c2C(=O)OCC)CCCC3)no1,6.07%
8,CCn1c(COc2ccc(=O)n(-c3ccccc3)n2)nnc1SCc1cccc(OC)c1,-39.1%
9,CC(C(=O)N1CCN(c2ccccc2)CC1)N1C(=O)C2CC=CCC2C1=O (stereo not drawn),7.43%
10,CCOc1ccc(NC(=O)N2CCC(C(=O)c3ccc(F)cc3)CC2)cc1,-20.8%
11,COC(=O)c1ccc(NC(=O)c2c(C(=O)Nc3ccccc3)sc3nc(C)cc(=O)n23)cc1,15.3%
12,Cc1ccc(S(=O)(=O)N2CCN3CCCC3C2)cc1 (stereo not drawn),-6.76%
13,C=CCc1ccc(OCCCOc2ccc(C(=O)O)cc2)c(OC)c1,-1.14%
14,CN(C)C(CNC(=O)c1cccs1)c1cccnc1 (stereo not drawn),18.7%
15,Cc1c(C(=O)NCc2ccco2)oc2c(F)cccc12,1.08%
16,COc1ccc(NC(=O)CN2CCN(c3ccccc3C)CC2)cc1,-41.2%
17,COc1cccc(S(=O)(=O)NC2CCN(C#N)C2)c1 (stereo not drawn),9.23%
18,CCCNC(=O)CS(=O)Cc1nc(-c2ccccc2C)oc1C (stereo not drawn),6.71%
19,NC(=O)C1CCN(c2nc(-c3ccccc3)nc3ccccc23)CC1,-56%
20,C[NH+](C)CC(C)(C)CNS(=O)(=O)c1ccc(Cl)c(Cl)c1.[Cl-],4.29%
21,CN1C(C(=O)NCc2ccco2)CC2Cn3c(nc4ccccc43)C21 (stereo not drawn),10.3%
